In all, about 3,400 compounds went through this assay and about 840 (25%) were called active. Roughly 11% stayed inconclusive and do not appear here. Only a sample is shown. Entries with a potency or affinity are not part of this list. Unmarked numbers belong to inactive results.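 How the source made its calls: active means fitted half-maximal concentration of signal decrease at or below twice the sample's top tested concentration; inconclusive means flat curve between -70 and -30 percent, or poor fit; inactive means flat within 30 percent, signal rise, or potency above limit.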
experiment: T. gondii growth inhibition with IFN-gamma, dose response, cell-based, ME49Luc, HeLa, luciferase, 72 h (AID 1259418); details: T. gondii ME49Luc in IFN-y HeLa, stronger effect = lower value, -100% = high-dose IFN-γ control wells; at 19.5 µM unless noted

| Structure (SMILES) | max activity |
| --- | --- |
| CCOC(=O)Cc1ccc(NC(=O)Nc2ccc(-c3nc(-c4ccccc4)co3)cc2)cc1 | 9.92% [at 2.6 µM] |
| OC[C@@H]1[C@@H](c2ccc(-c3cccnc3)cc2)[C@@H]2CN(Cc3ccccn3)CCCCN12 | -5.02% [at 1.2 µM] |
| COc1cc(CN2C[C@@H]3N[C@H](C2)C3c2ccc(-c3ccc(C#N)cc3)cc2)cc(OC)c1 (some centres not stated) | 27% [at 10 µM] |
| COc1cccc(-c2ccc(C3[C@H]4CNC[C@@H]3N4Cc3nccs3)cc2)c1 (some centres not stated) | 51.8% [at 21 µM] |
| Fc1cccc(-c2ccc(C3[C@H]4CNC[C@@H]3N4Cc3ccccn3)cc2)c1 (some centres not stated) | 18.9% [at 5 µM] |
| OC[C@@H]1[C@@H](c2ccc(-c3cccc(F)c3)cc2)[C@@H]2CN(Cc3cncnc3)CCCCN12 | 12.9% |
| O=C(c1cccs1)N1CCC2(CC1)Nc1cc(F)ccc1-n1cccc12 | 9.34% [at 0.68 µM] |
| O=C(CCC1Nc2c3ccccc3nc(=S)n2C1=O)NCCN1CCC(Cc2ccccc2)CC1 (configuration not stated) | 54.5% [at 10 µM] |
| CCc1ccc2c(c1)cc(S(=O)(=O)c1ccccc1)c(=O)n2CC(=O)NCCCOC | 8.62% [at 10 µM] |
| COCCN1CCc2nc(SCc3nc(-c4ccccc4OC)oc3C)[nH]c(=O)c2C1 | 14.3% [at 5 µM] |
| COc1cc(-c2noc(-c3nnn(Cc4nc(-c5ccccc5)oc4C)c3C)n2)ccc1OC(C)C | 9.04% [at 0.16 µM] |
| CSc1cccc(NC(=O)N2CCc3nc(-c4ccc(C)cc4)sc3C2)c1 | 42.8% [at 10 µM] |
| O=C(Nc1ccc(-c2nc(-c3ccccc3)co2)cc1)c1ccccc1Cl | 40% |
| Cn1nccc1C(=O)N1CCC2(CC1)Nc1cc(F)ccc1-n1cccc12 | -9.01% |
| c1csc(-c2cc(NC3CCNCC3)nc3[nH]ccc23)n1 | 35.6% [at 5 µM] |
| Fc1ccc(Nc2nc(SCc3ccccc3F)nc3ccccc23)cc1 | 12.5% |
| Clc1ccc(CSc2nc(Nc3ccc4c(c3)OCO4)c3ccccc3n2)cc1 | 5.7% [at 2.6 µM] |
| COc1cc(Nc2nc(SCc3ccccc3Cl)nc3ccccc23)cc(OC)c1OC | 11% [at 0.68 µM] |
| Fc1cccc(CSc2nc(Nc3ccc4c(c3)OCO4)c3ccccc3n2)c1 | 11.5% |
| CCc1ccc(-c2noc(-c3nnn(Cc4nc(-c5ccccc5)oc4C)c3C)n2)cc1 | 20.7% |
| Cc1ccc(NC(=O)Nc2ccc(-c3nc(-c4ccc(C)cc4C)co3)cc2)cc1 | 46.2% |
| Cc1ccc(CNC2=NCCNC23CCN(S(=O)(=O)c2ccc(CC(C)C)cc2)CC3)cc1 | 13.1% [at 10 µM] |
| CC(C)Cc1ccc(S(=O)(=O)N2CCC3(CC2)NCCN=C3NCc2cc(F)cc(F)c2)cc1 | 20.3% |
| Cc1ccccc1CNC1=NCCNC12CCN(S(=O)(=O)c1ccc(CC(C)C)cc1)CC2 | 13.3% [at 2.6 µM] |

| Structure (SMILES) | max activity |
| --- | --- |
| COc1ccc(NC(=O)N2CCc3nc(-c4ccccc4)sc3C2)cc1OC | -8.38% [at 0.35 µM] |
| Cc1nc(OCC(=O)Nc2ccc(Br)cc2)c2ccccc2n1 | 28% [at 1.35 µM] |
| Cc1ccc(C)c(NC(=O)COc2nc(C)nc3ccccc23)c1 | 15.8% [at 10 µM] |
| N#CCSC1=Nc2ccccc2C2=NC(CCC(=O)NCc3ccccc3)C(=O)N12 (configuration not stated) | 72.9% |
| CCOc1ccc(-c2nc(CN3CCN(C(=O)Nc4cc(C)ccc4C)CC3)c(C)o2)cc1 | -22.4% |
| Cc1nc(OCC(=O)Nc2ccccc2Cl)c2ccccc2n1 | 28.8% [at 0.35 µM] |
| CCc1nc(OCC(=O)Nc2cc(OC)cc(OC)c2)c2ccccc2n1 | 14.7% [at 0.68 µM] |
| COc1ccc(-c2nc(Cn3nnc(-c4nc(-c5cccnc5)no4)c3C)c(C)o2)cc1 | 6.33% [at 5 µM] |
| Cc1nc(OCC(=O)Nc2cccc(C)c2C)c2ccccc2n1 | 9.02% [at 0.16 µM] |
| O=C(NCCc1csc(-c2ccccc2)n1)[C@H]1CCCN1S(=O)(=O)c1cccc(F)c1 | -25.4% [at 1.35 µM] |
| Cc1nc(CCNC(=O)[C@H]2CCCN2S(=O)(=O)c2ccc(C)c(C)c2)cs1 | 15.2% [at 10 µM] |
| Cc1c(S(=O)(=O)N2CCC[C@@H]2C(=O)NCCc2csc(-c3ccccc3)n2)cnn1C(F)F | 5.67% [at 2.6 µM] |
| Cc1nc(CCNC(=O)[C@H]2CCCN2S(=O)(=O)c2ccc(F)cc2)cs1 | 18.1% [at 1.35 µM] |
| Cc1nc(CCNC(=O)[C@H]2CCCN2S(=O)(=O)c2ccccc2C)cs1 | 12.4% [at 10 µM] |
| Cc1ccc(S(=O)(=O)N2CCC[C@@H]2C(=O)NCCc2csc(C)n2)cc1 | 7.86% [at 10 µM] |
| Cc1nc(CCNC(=O)[C@H]2CCCN2S(=O)(=O)c2ccc(Cl)cc2)cs1 | 23.5% [at 0.16 µM] |
| CCc1ccc(S(=O)(=O)N2CCc3nc(-c4cccc(OC)c4)sc3C2)cc1 | -5.58% [at 5 µM] |
| Cc1cccc(-n2ncc3c(NC4CCCCCCCCCCC4)ncnc32)c1 | 22.5% [at 10 µM] |
| CCOC(=O)c1cccc(NC(=O)Nc2ccc(-c3nc(-c4ccccc4)co3)cc2)c1 | 14.5% [at 0.16 µM] |
| COc1ccccc1-c1nc(Cn2nnc(-c3nc(-c4ccc(F)cc4)no3)c2C)c(C)o1 | 9.82% [at 0.16 µM] |
| CS(=O)(=O)N1CCO[C@@H]2CN(C(=O)Cc3ccccn3)CC[C@H]2C1 | -7.92% [at 0.3 µM] |
| COc1ccc(-c2nc(Cn3nnc(-c4nc(-c5ccc(OC(C)C)cc5)no4)c3C)c(C)o2)cc1 | 11.3% [at 0.35 µM] |
| COc1cccc(NC(=O)Nc2ccc(-c3nc(-c4cccc(Br)c4)co3)cc2)c1 | 13.3% |

Source: PubChem BioAssay AID1259418 (Broad Institute, 2018)
